GSTO1 counter: inhibitors of recombinant GSTO1, primary screen, counter-screen for RBBP9 inhibitor project, biochemical, fluorescence polarization; Glutathione S-transferase omega-1 (Homo sapiens), P78417; activity-based probe fluorescence polarization; AID 1974, 2009; 300,000 compounds, 1.1% hits; inhibition, % at 5.96 µM;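 active = inhibition above the campaign mean inhibition plus 3 SD, cut at about 35% in these data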;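 note: 0% = GSTO1-1 with DMSO and 100% = wells lacking GSTO1-1 enzyme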
Target sequence (P78417 whole entry, looked up): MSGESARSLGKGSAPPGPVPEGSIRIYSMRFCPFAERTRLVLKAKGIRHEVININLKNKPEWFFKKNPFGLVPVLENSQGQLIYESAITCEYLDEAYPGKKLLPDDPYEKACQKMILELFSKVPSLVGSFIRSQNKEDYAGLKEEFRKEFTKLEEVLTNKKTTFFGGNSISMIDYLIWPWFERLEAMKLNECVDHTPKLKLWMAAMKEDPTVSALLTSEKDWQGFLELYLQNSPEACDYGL
PME-1 primary: PME-1 inhibitors via competitive probe labeling, primary screen, biochemical, fluorescence polarization, FP-Rh probe, HTS | recombinant PME-1 | inhibition, % at 5.9 µM | 320,000 compounds, 0.53% hits | AID 2130, 2009;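 active = inhibition above the campaign mean of all compounds plus 3 SD, cut at about 26% in these data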;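 note: competitive labeling of PME-1 active site by serine hydrolase directed probe; 0% = PME-1 with DMSO and 100% = wells lacking PME-1 enzyme; inhibitors block probe labeling so polarization falls and inhibition rises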
Fam108B counter: mouse Fam108B serine hydrolase inhibitors, primary screen, counter-screen for RBBP9 inhibitor project, biochemical, fluorescence polarization | 300,000 compounds, 0.33% hits | inhibition, % at 9.51 µM | AID 1947, 2009 | recombinant Fam108B, FP-Rh probe fluorescence polarization;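 active = inhibition above the screen mean inhibition plus 3 SD, computed separately per campaign, cut at about 18% in these data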;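 note: inhibitors lower polarization as less probe binds the enzyme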
PAD4 inh: human PAD4 inhibitors, primary screen, biochemical, fluorescence polarization, 1536-well format; AID 485272, 2010; 330,000 compounds, 0.41% hits; recombinant PAD4, RCA probe fluorescence polarization; inhibition, % at 6.36 µM;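 active = percent inhibition above a cutoff equal to the mean of all tested compounds plus 3 SD, cut at about 15% in these data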;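 note: 0% = PAD4 with RCA probe and DMSO and 100% = probe without PAD4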
LYPLA2 inh: LYPLA2 inhibitors, primary screen, counter-screen for PME1 inhibitor project, biochemical, fluorescence polarization, FP-Rh probe ABPP. Acyl-protein thioesterase 2 (Homo sapiens), O95372. recombinant LYPLA2. inhibition, % at 5.9 µM. 320,000 compounds, 0.38% hits;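 active = inhibition above the screen-wide mean plus 3 SD, limit set per campaign, cut at about 26% in these data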;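 note: 0% = LYPLA2 with DMSO and 100% = wells lacking LYPLA2 enzyme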
Target sequence (O95372 whole entry, looked up): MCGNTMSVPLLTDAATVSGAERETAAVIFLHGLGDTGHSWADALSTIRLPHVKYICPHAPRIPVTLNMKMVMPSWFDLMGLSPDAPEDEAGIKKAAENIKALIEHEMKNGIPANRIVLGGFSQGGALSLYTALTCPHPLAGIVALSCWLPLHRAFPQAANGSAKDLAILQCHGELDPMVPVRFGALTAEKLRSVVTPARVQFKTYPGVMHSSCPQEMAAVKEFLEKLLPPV
LYPLA1 inh: LYPLA1 inhibitors, primary screen, counter-screen for PME1 inhibitor project, biochemical, fluorescence polarization, FP-Rh probe ABPP | 320,000 compounds, 0.16% hits | AID 2174, 2009 | Acyl-protein thioesterase 1 (Homo sapiens), O75608 | inhibition, % at 5.9 µM | recombinant LYPLA1;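 active = inhibition above the mean of all tested compounds plus 3 SD, set per campaign, cut at about 14% in these data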;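 note: inhibitors block serine hydrolase probe labeling of LYPLA1 so polarization falls; 0% = enzyme with DMSO and 100% = wells lacking LYPLA1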
Target sequence (O75608 whole entry, looked up): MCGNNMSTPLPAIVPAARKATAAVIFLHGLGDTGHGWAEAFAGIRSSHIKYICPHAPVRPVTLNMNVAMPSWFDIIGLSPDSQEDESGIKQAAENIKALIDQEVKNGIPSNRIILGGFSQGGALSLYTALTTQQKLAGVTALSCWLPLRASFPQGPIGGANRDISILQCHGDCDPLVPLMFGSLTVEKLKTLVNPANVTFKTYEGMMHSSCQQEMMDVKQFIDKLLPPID
PAD4 FP conf: human PAD4 inhibitors, confirmation, biochemical, fluorescence polarization; shares compounds with PAD4 inh; recombinant PAD4, RCA probe fluorescence polarization; inhibition, % at 6.36 µM; 1,200 compounds, 28% hits; AID 488796, 2010;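 active = mean inhibition across replicates above the hit cutoff set by the earlier primary screen, cut at about 15% in these data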;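 note: inhibitors block active-site labeling by the probe so polarization falls; 0% = PAD4 with probe and DMSO and 100% = probe without PAD4 enzyme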
The depositor's hits bear a star; · = no result shown. In the library only some 1.8% were active in any assay of this set; here they are far more common.

SMILES	GSTO1 counter	PME-1 primary	Fam108B counter	PAD4 inh	LYPLA2 inh	LYPLA1 inh	PAD4 FP conf
Cc1cc2c(c(=O)o1)C(c1ccc([N+](=O)[O-])o1)C(C#N)=C(N)O2 (centres undefined)	22.8	12.1	6.0	26.5*	10.0	7.2	2.2
CCOC(=O)c1ccc(NC(=O)CSc2nc(=O)n(CCN3CCOCC3)c3c2CCC3)cc1	0.0	1.4	1.3	17.1*	-7.7	-1.1	7.8
CCOc1ccccc1NC(=O)CN1C(=O)NC(Cc2c[nH]c3ccccc23)C1=O (centres undefined)	·	5.5	·	-1.6	-9.7	-2.5	·
CCOC(=O)CN(C(=O)COc1nc(-c2ccccc2)cc(C)c1C#N)c1ccccc1C	-0.5	5.1	-5.3	19.9*	4.3	1.7	-8.4
CC(C)(C)OC(=O)N1CCC(CC2CC(c3ccccc3)=NO2)(C(=O)NCc2ccccc2)CC1 (centres undefined)	6.3	5.3	-1.4	-0.2	2.8	0.1	·
CCc1nnc(N/N=C/c2cccs2)n1N	17.0	-1.5	1.4	33.8*	-5.4	0.5	-6.0
CSc1ncccc1C(=O)NC1CCCc2c1cnn2-c1ccc(C)c(C)c1 (centres undefined)	5.2	10.6	1.0	-0.4	2.5	1.0	·
CCOC(=O)CSc1nc2sc3c(c2c(=O)[nH]1)CC(C)(CC)OC3 (centres undefined)	-3.2	-5.5	-2.8	1.1	-5.3	-3.1	·
CCOC(=O)c1c(S(=O)(=O)NCC(=O)Nc2ccc(F)cc2F)c(C)n(C)c1C	1.4	1.0	-0.5	2.9	0.5	-2.1	·
Cc1cc(NC(=O)c2cc(C(C)C)on2)no1	16.3	-5.5	8.2	0.0	4.0	3.7	·
Cc1cc(C(=O)CSc2nc(N)cc(=O)[nH]2)c(C)n1CC1CCCO1 (centres undefined)	·	·	·	28.3*	·	·	15.2*
COc1cccc(NC(=O)c2ccccc2-c2ccccc2C(=O)O)c1	-2.5	2.1	5.5	18.1*	1.0	-0.3	-0.5
Cc1ccc(NC(=O)CSc2nncc3ccccc23)cc1	7.3	-8.8	2.5	16.5*	-0.8	-3.4	9.8
O=C(CSc1nncc2ccccc12)N1CCCCC1	2.9	-10.0	0.0	17.0*	2.3	-3.7	3.7
CCN(CC)CCn1c2c(c(SCC(=O)Nc3nc4ccccc4s3)nc1=O)CCC2	9.9	2.1	-1.9	17.3*	1.0	-0.2	13.6
CN(C)c1ccc(N/C=C/C(=O)c2ccc(F)cc2)cc1	45.5*	6.6	-3.0	31.2*	2.3	-2.5	-2.3
COC(=O)CCCC1=CC2=CC(=O)C(C)(OC(=O)c3cccs3)C(=O)C2=CN1CCc1ccccn1 (centres undefined)	32.5	2.1	4.2	17.1*	4.9	2.5	-10.6
CC(C)c1ccc(N=c2c([N+](=O)[O-])nn(-c3ccc4c(c3)OCCO4)n2O)cc1	-2.8	6.1	-2.1	18.5*	8.1	-4.2	1.9
C[C@H](NC(=O)c1nc[nH]c1C(=O)N1CCNCC1)C(=O)OC(C)(C)C	-1.5	1.6	-1.3	3.2	1.6	-0.3	·
NC(=O)c1ccc(-n2nnnc2SCC(=O)Nc2ccccc2-c2ccccc2)cc1	6.6	4.2	4.2	16.2*	-0.1	3.6	4.6
CCOC(=O)C1CCN(c2nc3ccccc3nc2C(C#N)C(=O)OC(C)C)CC1 (centres undefined)	3.2	-8.6	-2.0	16.7*	3.0	1.5	-12.6
COc1cc(/C=N/N2CCN(Cc3ccc(C)cc3)CC2)cc(OC)c1O	22.0	0.8	2.4	-4.5	6.1	5.3	·
CNC(=O)CN1C(=O)CSc2nc(C)cc(C)c21	2.2	5.7	1.2	2.3	-2.6	1.8	·
COc1ccc(/C=C/C(=O)OCC(=O)c2c(N)n(C)c(=O)n(C)c2=O)c(OC)c1	6.3	5.0	-1.7	19.2*	7.3	3.3	3.5
O=C1CCCN1CCCNc1nc2c(S(=O)(=O)c3ccccc3)nnn2c2ccc(Cl)cc12	-10.2	11.5	-0.3	-3.0	3.3	0.3	·
SMILES	GSTO1 counter	PME-1 primary	Fam108B counter	PAD4 inh	LYPLA2 inh	LYPLA1 inh	PAD4 FP conf
c1ccc(Nc2ccccc2Nc2ccccn2)nc1	6.1	4.1	2.0	29.5*	11.2	8.1	3.2
CC(C)Oc1cccc(C(=O)C2CCCN(C(=O)c3cncs3)C2)c1 (centres undefined)	2.0	-4.2	0.2	2.9	3.5	3.3	·
CCCCC1=CC2=C(c3ccco3)C(=O)C(C)(OC(=O)c3ccc(OC)cc3)C(=O)C2=CN1CCc1ccccn1 (centres undefined)	6.5	3.2	10.4	28.3*	0.6	-0.2	7.1
NC(=O)C1=C[C@@H](c2ccc(C(F)(F)F)cc2)C[C@@H](OCc2ccc(CO)cc2)O1	-0.6	-2.6	-0.2	-1.4	-10.8	-0.9	·
C=CCOc1ccc(/C=C/C(=O)OCc2csc(CC(=O)Nc3ccccc3C)n2)cc1	·	-1.7	·	2.4	1.2	-0.9	·
CC1CCc2c(sc3ncnc(SC(C)C(=O)NCC4CCCO4)c23)C1 (centres undefined)	-8.9	6.4	-1.1	-1.2	1.5	-2.1	·
CC1=C(C#N)C(=O)OC(C)(C)C1	7.1	13.6	11.7	47.5*	15.5	14.1	15.4*
CC(=O)OCCNc1cc(SCc2ccco2)c2nonc2c1[N+](=O)[O-]	23.9	1.1	10.5	15.9*	-1.9	-6.7	-3.7
COc1cc(C2C(C#N)=C(N)Oc3n[nH]c(-c4cccnc4)c32)ccc1OCC(N)=O (centres undefined)	13.7	4.4	-0.6	21.0*	-2.1	2.8	5.2
CC(C)(C)NC(=O)CN(Cc1ccco1)C(=O)CCC(=O)Nc1nccs1	2.6	0.8	0.5	3.6	-4.9	3.7	·
CN(C)c1cccc(O)c1	·	-6.0	·	21.8*	6.7	1.2	2.1
Cc1ccc(C)c(S(=O)(=O)N2CCN(C(=O)CCCc3c[nH]c4ccccc34)CC2)c1	-7.6	11.6	7.8	6.6	0.2	-2.4	·
CN(C(=S)NC(=O)c1ccccc1)C1CCCCC1	0.0	1.9	-3.0	3.5	9.1	1.4	·
NS(=O)(=O)c1ccc(NC(=S)NCc2ccc(Cl)cc2)cc1	0.4	-5.0	-3.4	20.0*	-10.1	-6.7	6.5
Cc1ccc(/C=N/NC(=O)Cc2ccc(Cl)cc2)s1	-3.2	-4.1	-3.5	-8.2	-4.1	-3.6	·
COc1ccccc1NC(=O)COC(=O)c1cc([N+](=O)[O-])ccc1N1CCCC1	·	3.6	·	0.8	-3.3	-3.5	·
O=C1c2ccc(-c3ccc(F)cc3OCc3ccccc3)cc2S(=O)(=O)c2cccc(C(=O)N3CCCC3)c21	·	2.7	·	16.6*	17.8	3.4	14.9*

Bioassay records as filed in PubChem.
